In PubChem BioAssay (NCI) one finds growth data, which are given here for 14 compounds.

Common to all, as to assay: NCI-60 one-dose screen, 48 h (100 = growth as untreated, 0 = no growth, -100 = all killed)
The test system of one test is NCI-H226 lung. The settings on record: 10 µM.
Another test has as its system HOP-62 NSCLC. As to conditions: 10 µM unless noted.
In a further test the test system is NCI-H460 lung. The settings on record: 10 µM unless noted.
The subject of another test is HOP-92 NSCLC. As to conditions: 10 µM unless noted.
The next test has as its system NCI-H522 lung. As to conditions: 10 µM.
The next test has as its system A549/ATCC NSCLC. As to conditions: 10 µM unless noted.
In another test the test system is 786-0 renal. As to conditions: 10 µM unless noted.
Another test concerns COLO 205 colon. The settings on record: 10 µM unless noted.
A further test deals with NCI-H322M lung. The settings on record: 10 µM unless noted.

Compounds without any hit were thinned out: in the full panel of roughly 83,000, 20% have a hit.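 48-hour exposure, single concentration, 96-well plates; percent growth endpoint where 0 means no net growth. Active: below 10.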 A number with no mark means an inactive call. Calls of active or inactive are those of the source.

Turning to `CC(C)(C)CC(C)(C)N(CSc1ccc(Cl)cc1)CSc1ccc(Cl)cc1`, the growth with NCI-H226 lung is 45.2%; in the test on HOP-62 NSCLC it was 83.4%; in the test on NCI-H460 lung, 42.9%; with HOP-92 NSCLC it was 23.3%; in the test with NCI-H522 lung it was -4.63% (active); with A549/ATCC NSCLC, 10.6%. Besides, the growth in the test on 786-0 renal is 41%; in the test on COLO 205 colon it was 75.6%.

Turning to `C=CC[P+](c1ccccc1)(c1ccccc1)c1ccccc1`, the growth is 74.1% in the test on NCI-H226 lung; 81.7% with HOP-62 NSCLC; 53.5% in the test with NCI-H460 lung; 25.4% in the test on HOP-92 NSCLC; 15.1% in the test on NCI-H522 lung; 69.6% in the test with A549/ATCC NSCLC. Further, the growth in the test with 786-0 renal is 84.5%; in the test on COLO 205 colon it was 32.8%.

In the case of `CCOc1ccc(/C=N\N2CCCCCC2)cc1OCC`, the growth was 90.7% in the test on NCI-H226 lung; 93.8% in the test with HOP-62 NSCLC; 106% in the test on NCI-H460 lung; 54.2% with HOP-92 NSCLC; 97.8% with NCI-H522 lung; 106% in the test with A549/ATCC NSCLC. For the same compound, the growth is 106% with 786-0 renal and 84.2% in the test on COLO 205 colon.

In the case of `Cc1nn(-c2ccccc2)c2nc3nc4c(c(N)c3c(-c3ccc(Cl)cc3)c12)CCC4`, the growth is 94.1% in the test on NCI-H226 lung; 101% in the test on HOP-62 NSCLC; 72.7% in the test on NCI-H460 lung; 80.4% with HOP-92 NSCLC; 102% with NCI-H522 lung; 84.8% in the test on A549/ATCC NSCLC. For the same compound, the growth in the test on 786-0 renal is 74%; in the test on COLO 205 colon it was 67%.

Take `O=C(Nc1ccc(F)cc1)c1ccc(C(=O)Nc2ccc(F)cc2)cc1`: the growth in the test with NCI-H226 lung is 99.5%; with HOP-62 NSCLC, 98.2%; in the test with NCI-H460 lung, 105%; in the test with HOP-92 NSCLC it was 105%; in the test on NCI-H522 lung, 111%; in the test on A549/ATCC NSCLC, 98.9%. Moreover, the growth with 786-0 renal is 98.8%; in the test on COLO 205 colon it was 114%.

`CCCCCCCCCCCCCCNc1nc(CO)ncc1-c1ccc(C(F)(F)F)cc1`: the growth with NCI-H226 lung was 101%; in the test on HOP-62 NSCLC, 92.9%; in the test on NCI-H460 lung, 105%; with HOP-92 NSCLC, 89.6%; with NCI-H522 lung, 90.6%; with A549/ATCC NSCLC it was 98.9%. Moreover, the growth with 786-0 renal is 97.3%; in the test on COLO 205 colon, 108%.

In the case of `Cn1c2c(cc(S(=O)(=O)c3ccccc3)c1=O)CCc1c-2cnn1-c1cccc(Cl)c1`, the growth in the test with NCI-H226 lung was 84.6%; in the test on HOP-62 NSCLC, 94.7%; with NCI-H460 lung, 101%; with HOP-92 NSCLC it was 44.8%; with NCI-H522 lung, -81.2% (active); in the test on A549/ATCC NSCLC, 85.6%. In addition, the growth with 786-0 renal is 92.1%; with COLO 205 colon, 97.9%.

Take `OB(O)c1ccccc1`: the growth was 105% with NCI-H226 lung; 111% in the test with NCI-H322M lung; 110% in the test with NCI-H460 lung; 112% in the test on HOP-92 NSCLC; 103% with NCI-H522 lung; 98.5% with A549/ATCC NSCLC. Moreover, the growth was 103% with 786-0 renal and 116% in the test on COLO 205 colon.

On to `C=CC(=O)N1CC2(CCC(n3nc(-c4ccc(Oc5ccccc5)cc4)c4c(N)ncnc43)CC2)C1`, for which the growth in the test with NCI-H226 lung was -77.7% (active); in the test with NCI-H322M lung, 0.179% (active); in the test on HOP-62 NSCLC it was -2.62% (active); in the test on HOP-92 NSCLC, -66.4% (active); in the test with A549/ATCC NSCLC, -78.7% (active); with 786-0 renal it was -87.7% (active). Further, the growth in the test on COLO 205 colon was -11.6% (active).

Consider `CCCCC(CCCC)(S(=O)(=O)CC)S(=O)(=O)CC`, for which the growth in the test with NCI-H226 lung was 95.2%; in the test with HOP-62 NSCLC, 92.5%; in the test with NCI-H460 lung, 104%; in the test on HOP-92 NSCLC it was 87.6%; in the test with NCI-H522 lung, 87.3%; in the test with A549/ATCC NSCLC, 94.3%. The growth is 98.6% with 786-0 renal and 103% in the test with COLO 205 colon.

In the case of `CCCCC(=O)N/N=C/c1cc(I)cc(I)c1O`, the growth was 73.3% in the test with NCI-H226 lung; 42.5% with HOP-62 NSCLC; 28.1% in the test with NCI-H460 lung; 48.7% in the test on HOP-92 NSCLC; 60.5% in the test with NCI-H522 lung; 46.6% in the test with A549/ATCC NSCLC. In addition, the growth with 786-0 renal is 56.9%; in the test on COLO 205 colon, 57%.

With `CSC1=CC(=O)c2ccccc2C1=O`, the growth with NCI-H226 lung is 89.2%; with NCI-H322M lung it was 107%; in the test with NCI-H460 lung it was 95.6%; with HOP-92 NSCLC, -29% (active); in the test with NCI-H522 lung it was 18.5%; in the test with A549/ATCC NSCLC it was 99.1%. In addition, the values for the growth in the test on 786-0 renal and in the test on COLO 205 colon were 106% and 101%, respectively.

On to `O=[N+]([O-])c1cc2c(cc1Br)C1C(C3C2C(Cl)(Cl)C(Cl)=C(Cl)C3(Cl)Cl)C(Cl)(Cl)C(Cl)=C(Cl)C1(Cl)Cl` (stereo unspecified), for which the growth in the test with NCI-H226 lung was 86.7%; with HOP-62 NSCLC it was 92.2%; in the test with NCI-H460 lung it was 107%; in the test with HOP-92 NSCLC it was 100%; with NCI-H522 lung, 83.1%; in the test on A549/ATCC NSCLC, 95.7%. The results for the growth in the test with 786-0 renal and with COLO 205 colon were 89.9% and 110%, respectively.

As to `CCCCCCCCCCCCSC1=CC(=O)C=CC1=O`, the growth in the test with NCI-H226 lung was 91.5%; in the test with HOP-62 NSCLC, 82.2%; with NCI-H460 lung it was 105%; in the test with HOP-92 NSCLC it was 24.3%; in the test with NCI-H522 lung it was -81.2% (active); in the test with A549/ATCC NSCLC, 92.3%. The growth was 98.7% in the test on 786-0 renal and 107% in the test with COLO 205 colon.
